Laboratory results from PubChem BioAssay (NCATS).
“And” between values parts separate entries of the source, which are not always exact repeats. Equal values may be shown once. Records with an inconclusive call do not appear. The source made the active and inactive calls. The call rests on the fitted dose curve; in most records, active means well fitted curve in the direction sought with a large enough effect; inconclusive means small, poorly fitted or top-dose-only effect, or another doubt; inactive means no such curve, though single readings can be large; an effect the other way counts as inactive or inconclusive.

Experiments:
[1] = test system: TAB165; assay: qHTS profiling for inhibitors of Plasmodium falciparum proliferation (AID 504749);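 further: 0% = DMSO vehicle and full inhibition = artemisinin control; nearly all actives have a fitted effect of over 60% in size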; settings: P. falciparum in erythrocytes, SYBR Green DNA, 72 h; series mostly up to 28.7 µM
Outline: (§1)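 Parasite proliferation within erythrocytes, 72 h exposure. Endpoint: SYBR Green I fluorescence after overnight lysis at room temperature. Controls: 0.29 uM artemisinin, DMSO.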

[2] = test system: W2; assay: as above; settings: P. falciparum in erythrocytes, SYBR Green DNA, 72 h; series mostly up to 28.7 µM
Outline: as §1

[3] = test system: CRL-7250; assay: Cytotoxic Profiling of Annotated Libraries Using Quantitative High-Throughput Screening (AID 1296008); settings: Five cell lines viability, CellTiter-Glo ATP luminescence, 48-72 h; max response: hits give low values; further: nearly all actives have a fitted effect of over 60% in size; on max response: on the % scale 0 is the no-effect control and ±100 the full control effect
Outline: (§2)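 Compounds were pin-transferred onto cells and incubated 48 or 72 hr at 37 degree Celsius, 95% humidity. CellTiter-Glo was added, plates sat 10 min at room temperature, then ATP-coupled luminescence was imaged as the viability read-out.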

[4] = test system: HEK293; assay: as above; settings: Five cell lines viability, CellTiter-Glo ATP luminescence, 48-72 h; max response: hits give low values
Outline: as §2

[5] = test system: HaCat; assay: as above; settings: Five cell lines viability, CellTiter-Glo ATP luminescence, 48-72 h; max response: hits give low values
Outline: as §2

[6] = test system: KB-3-1; assay: as above; settings: Five cell lines viability, CellTiter-Glo ATP luminescence, 48-72 h; max response: hits give low values
Outline: as §2

[7] = test system: NIH3T3; assay: as above; settings: Five cell lines viability, CellTiter-Glo ATP luminescence, 48-72 h; max response: hits give low values
Outline: as §2

[8] = test system: HEK293T; assay: qHTS assay to identify novel small-molecules to repurpose for Merkel cell carcinoma treatment (AID 1296009); settings: MCC and control cell lines, CellTiter-Glo viability, 72 h; at 44.8 µM (top of the series) unless noted; further: nearly all actives have a fitted effect of over 60% in size
Outline: (§3)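 qHTS format: cells treated with library compounds in DMSO across 8 (NPC) or 11 (MIPE) concentrations. Readout after 72 hr at 37 degree celsius was CellTiter-Glo luminescence.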

[9] = test system: MCC-13; assay: as above; settings: MCC and control cell lines, CellTiter-Glo viability, 72 h; series mostly up to 46 µM
Outline: as §3

[10] = test system: MCC-26; assay: as above; settings: MCC and control cell lines, CellTiter-Glo viability, 72 h; series mostly up to 46 µM
Outline: as §3

[11] = test system: MKL-1; assay: as above; settings: MCC and control cell lines, CellTiter-Glo viability, 72 h; series mostly up to 46 µM
Outline: as §3

[12] = test system: MKL-2; assay: as above; settings: MCC and control cell lines, CellTiter-Glo viability, 72 h; series mostly up to 46 µM
Outline: as §3

[13] = test system: NIH3T3; assay: as above; settings: MCC and control cell lines, CellTiter-Glo viability, 72 h; at 44.8 µM (top of the series) unless noted
Outline: as §3

[14] = test system: UISO; assay: as above; settings: MCC and control cell lines, CellTiter-Glo viability, 72 h; series mostly up to 46 µM
Outline: as §3

[15] = test system: WaGa; assay: as above; settings: MCC and control cell lines, CellTiter-Glo viability, 72 h; series mostly up to 46 µM
Outline: as §3

[16] = test system: C33A; assay: Primary qHTS to identify gynecologic anti-cancer compounds using libraries of approved drugs and bioactive compounds (AID 1345084); settings: Gynecologic cancer cell panel viability, ATPlite luminescence, 48 h; series mostly up to 57.5 µM; further: on the % scale 0 is the no-effect control and ±100 the full control effect; nearly all actives have a fitted effect of over 55% in size
Outline: (§4)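 Cells, 1,000 per well, were allowed to settle for 16 h at 37 C before compound addition. Five concentrations were tested for 48 h, and viability was read by ATPlite luminescence after 15 min at room temperature.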

[17] = test system: CAOV3; assay: as above; settings: Gynecologic cancer cell panel viability, ATPlite luminescence, 48 h; series mostly up to 57.5 µM
Outline: as §4

[18] = test system: CASKI; assay: as above; settings: Gynecologic cancer cell panel viability, ATPlite luminescence, 48 h; series mostly up to 57.5 µM
Outline: as §4

[19] = test system: Es-2; assay: as above; settings: Gynecologic cancer cell panel viability, ATPlite luminescence, 48 h; series mostly up to 57.5 µM
Outline: as §4

[20] = test system: HACAT; assay: qHTS assay to identify novel small-molecules to repurpose for Merkel cell carcinoma treatment (AID 1296009); settings: MCC and control cell lines, CellTiter-Glo viability, 72 h; at 44.8 µM (top of the series) unless noted; further: nearly all actives have a fitted effect of over 60% in size
Outline: as §3

CCn1cc(C(=O)O)c(=O)c2cnc(N3CCNCC3)nc21
inactive: Potency [1] | Potency [2] | max response [3] -6.3% | outcome [4] | max response [5] -4.47% | max response [6] -0.342% | outcome [7] | outcome [8] | Potency [9] | Potency [10] | Potency [11] | Potency [12] | outcome [13] | Potency [14] | Potency [15] | Potency [16] | Potency [17] | Potency [18] | Potency [19]

CC(=O)Nc1ccc(/C=N/NC(N)=S)cc1
inactive: Potency [1] | Potency [2] | outcome [3] | max response [4] 0.104% | outcome [5] | max response [6] -10.7% and 2.19% | max response [7] -3.1% | outcome [20] | Potency [9] | Potency [10] | Potency [11] | Potency [12] | Potency [14] | Potency [15] | Potency [16] | Potency [17] | Potency [18] | Potency [19]

O=c1cc(CO)occ1O
inactive: Potency [1] | Potency [2] | max response [3] -3.51% | outcome [4] | max response [5] 2.79% | max response [6] 1.74% and -12.5% | max response [7] -2.71% | outcome [8] | Potency [9] | Potency [10] | Potency [11] | Potency [12] | Potency [14] | Potency [15] | Potency [16] | Potency [17] | Potency [18] | Potency [19]

NC(=O)c1ncn([C@@H]2O[C@H](CO)[C@@H](O)[C@H]2O)c1N
inactive: max response [3] -9.1% | max response [4] -5.61% | max response [5] -15% | max response [6] 12% | max response [7] -10.7% | Potency [9] | Potency [10] | Potency [11] | Potency [12] | Potency [14] | Potency [15] | Potency [16] | Potency [17] | Potency [18] | Potency [19]

CC(C)(C)C(=O)NCCCC(=O)O
inactive: Potency [1] | Potency [2] | max response [3] -4.98% | outcome [4] | max response [5] 4.53% | max response [6] -0.595% | outcome [7] | outcome [8] | Potency [9] | Potency [10] | Potency [11] | Potency [12] | outcome [13] | Potency [14] | Potency [15] | Potency [16] | Potency [17] | Potency [18] | Potency [19]

c1ccc2c(CC3=NCCN3)cccc2c1
inactive: max response [3] -1.39% | outcome [4] | max response [5] -1.06% | max response [6] -1.96% and -17.3% and -10.3% | max response [7] 1.32% | outcome [8] | Potency [9] | Potency [10] | Potency [11] | Potency [12] | Potency [14] | Potency [15] | Potency [16] | Potency [17] | Potency [18] | Potency [19]
